Laboratory results taken from PubChem BioAssay AID485270 (The Scripps Research Institute Molecular Screening Center, 2010).
The whole screen tested about 330,000 compounds, of which about 5,800 (1.8%) were called active. Many of the other results were omitted from the sample, so actives are more common in it than they were. A number with no mark means an inactive call. Rule as the data show it: active = inhibition mostly above about 38% (no sharp cut-off); inactive = mostly below about 40%.

Each compound was assayed against Orexin/Hypocretin receptor type 1 (Homo sapiens) (UniProt O43613) (assay: antagonists of human orexin 1 receptor (OX1R) (AID 485270;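 also: 0% = agonist challenge alone and 100% = reference antagonist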)). Settings: OX1R-expressing cells, FRET antagonist read-out; at 6.6 µM; active compounds read high.
Chain of Orexin/Hypocretin receptor type 1 (Homo sapiens) (O43613 whole entry, looked up): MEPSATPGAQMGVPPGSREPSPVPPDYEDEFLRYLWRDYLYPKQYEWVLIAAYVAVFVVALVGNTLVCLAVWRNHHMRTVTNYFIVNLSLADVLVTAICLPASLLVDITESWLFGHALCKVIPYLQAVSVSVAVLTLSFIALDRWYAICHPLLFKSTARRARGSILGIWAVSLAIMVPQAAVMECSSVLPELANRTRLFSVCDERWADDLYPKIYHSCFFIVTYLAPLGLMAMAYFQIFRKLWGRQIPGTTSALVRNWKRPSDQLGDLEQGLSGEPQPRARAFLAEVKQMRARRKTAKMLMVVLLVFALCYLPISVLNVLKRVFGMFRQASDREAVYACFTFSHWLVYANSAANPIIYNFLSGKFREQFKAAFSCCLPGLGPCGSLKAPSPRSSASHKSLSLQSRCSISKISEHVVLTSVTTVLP
Compound `Nn1c(SCC(=O)Nc2ccc3c(c2)CCC3)nnc1C1CC1` has an inhibition of 10.2%. With `CC(=O)Nc1ccc(NC(=O)CSCc2cnn(-c3ccccc3)c2-n2cccc2)cc1` the inhibition was 39.8% (active). `CN(C)CCNC(=O)c1[nH]nc2c1CCc1ccccc1-2` gave an inhibition of 3.78%. `COc1ccc(S(=O)(=O)N(C)C[C@H]2Oc3c(NC(=O)Nc4ccc5c(c4)OCO5)cccc3C(=O)N([C@H](C)CO)C[C@@H]2C)cc1` showed an inhibition of 6.37%. With `O=c1ccc2c(-c3ccccc3S(=O)(=O)O)c3ccc(O)c(O)c3oc-2c1O` the inhibition was 55.9% (active). In the case of `Fc1ccccc1-c1cc2cc3c(cc2cn1)OCO3`, the inhibition was 66% (active). `CSCCC(NC(=O)c1cc([N+](=O)[O-])cc([N+](=O)[O-])c1)c1nc2ccccc2[nH]1` (centres undefined) was tested, and the inhibition was 82% (active). `CCOC(=O)C(C)Oc1cccc2c(=O)n(CC(=O)N3CCc4ccccc43)ccc12` (centres undefined) showed an inhibition of 12.2%. `Cc1ccc(C(=O)c2c(NC(=O)c3ccccc3)sc(C)c2C)cc1` showed an inhibition of 21.9%. Compound `O=C(Nc1ccc(C(=O)N2CCCCC2)cc1)c1cccc([N+](=O)[O-])c1` has an inhibition of 4.33%. Work on `COc1ccc2[nH]c(=O)c(CN(CC3CCCO3)C(=O)Nc3ccccc3)cc2c1` (centres undefined) yielded an inhibition of 5.34%. For `COCCNC(=S)N/N=C/c1c(C)[nH]c2ccccc12`, the inhibition was 9.28%. In the case of `Cc1ccc(C)c(N2CCN(S(=O)(=O)c3c(C)[nH]c(C)c3C(=O)N3CCCC3)CC2)c1`, the inhibition was 5.67%. `COc1cc(C=NNC(=O)c2cccnc2)ccc1OC(=O)c1ccccc1F` was tested, and the inhibition was 8.6%. Compound `Cc1ccc(NC(=O)c2ccc(Cl)nc2)cc1S(=O)(=O)N1CCOCC1` has an inhibition of 5.02%. In the case of `CCN(C[C@H]1N[C@@](CC)(C(=O)OC)[C@H]2C(=O)N(Cc3ccccc3)C(=O)[C@@H]12)S(=O)(=O)c1ccccc1`, the inhibition was 6.85%. With `COc1cc(NC(=O)c2ccccc2NS(=O)(=O)c2ccc(Cl)s2)cc(OC)c1` the inhibition was 72.7% (active). `CCCCN(C)CCNC(=O)C1CCCN(S(=O)(=O)c2cccc3nsnc23)C1` (centres undefined) gave an inhibition of 26.9%. Work on `CCn1c(SCC(=O)c2ccc(Cl)s2)nnc1-c1cccs1` yielded an inhibition of 26.9%. Compound `O=C(NCCN1C(=O)S/C(=C\c2cccnc2)C1=O)c1ccc(S(=O)(=O)N2CCCC2)cc1` has an inhibition of 41%. In the case of `NS(=O)(=O)c1ccc(CNC(=S)NC(=O)c2ccco2)cc1`, the inhibition was 4.56%. For `Cc1ccsc1C(=O)NCCc1ccco1`, the inhibition was 7.13%. With `O=C(CSc1nnc(-c2ccncc2)o1)Nc1cccc(Cl)c1` the inhibition was 4.25%. `CC(=O)N1c2ccccc2N(Cc2ccc([N+](=O)[O-])cc2)C(=O)C1(C)C` gave an inhibition of 15.5%. For `COc1cc(OC)c(S(=O)(=O)Nc2ccccc2C(=O)O)cc1S(=O)(=O)Nc1ccccc1C(=O)O`, the inhibition was 3.5%. `Cc1ccc(C(=O)N2CCN(C(=O)N3CCOCC3)CC2)cc1` showed an inhibition of 5.22%. `COC(=O)c1sccc1NC(=O)COc1ccc(Cl)cc1` showed an inhibition of 19.5%. In the case of `CN1CN(C)c2ccc([N+](=O)[O-])c3cccc1c23`, the inhibition was 44.5% (active). With `CC(NC(=O)c1cccc2ccccc12)c1ccc2c(c1)CCCC2` (centres undefined) the inhibition was 79% (active). For `COc1ccc(OC)c2sc(NC(=O)C3COc4ccccc4O3)nc12` (centres undefined), the inhibition was 14.5%. `Cc1cc(CNC(=O)c2cccc([N+](=O)[O-])c2)c2ccccc2n1` gave an inhibition of 58.6%. `CN(CC(=O)Nc1ccc(OC(F)F)cc1)S(=O)(=O)/C=C/c1ccccc1` gave an inhibition of 6.62%. `COc1ccc(NC(=O)CNc2cc(S(=O)(=O)N3CCOCC3)ccc2N2CCOCC2)c(OC)c1` gave an inhibition of 17.1%. For `CC(C)(C)c1cc[n+](-c2[nH]c(=O)sc2/C=N/N=C(\[O-])c2ccccc2)cc1`, the inhibition was 59.4% (active). `COc1cc(C(=O)OCc2ccc([N+](=O)[O-])cc2)cc(OC)c1OC` was tested, and the inhibition was 14.5%. In the case of `Cc1cccc(C)c1Nc1nnc(SCC(=O)NCCCN2CCCC2=O)s1`, the inhibition was 5.99%. `N/C(=N\OC(=O)CCc1ccccc1)c1ccc(Cl)cc1` showed an inhibition of 18.5%. `O=C(Nc1cccnc1)c1ccc(Cl)cc1[N+](=O)[O-]` was tested, and the inhibition was 22.6%. For `Cc1nnsc1C(=O)N/N=C/c1ccccc1Cl`, the inhibition was 3.68%. With `CC[C@]12c3[nH]c4ccc(OC)cc4c3CCN1C(=O)C(CC(=O)NCc1ccco1)C[C@@H]2C(=O)N1CCN(C(=O)C2CC2)CC1` (some centres undefined) the inhibition was 6.49%. For `S=C(NC1CCCCC1)NN1CCOCC1`, the inhibition was 18.3%. `CCOC(=O)CSc1ccccn1` gave an inhibition of 2.08%. In the case of `O=C(Nc1nnc(-c2ccccc2)o1)c1cc(-c2cccs2)nc2ccccc12`, the inhibition was 88.8% (active). In the case of `O=C(Nc1ccc2nc3n(c(=O)c2c1)CCCC3)c1ccc(Cl)nc1`, the inhibition was 4.47%. `COc1ccc2c(CC(=O)NNC(=O)c3ccccc3F)coc2c1` showed an inhibition of 7.98%. For `CN(C(=O)COC(=O)Cc1ccccc1[N+](=O)[O-])C1CCS(=O)(=O)C1` (centres undefined), the inhibition was 3.39%. In the case of `COc1cc(OC)c(C(=O)NNC(=O)c2ccccc2-n2cccc2)cc1OC`, the inhibition was 10.5%. In the case of `O=C(CN1C(=O)c2cccc3cccc(c23)C1=O)N1CCCCC1`, the inhibition was 79.7% (active). For `C#CCOCCOCCOCCNc1nc(N2CCN(C(=O)C([C@@H](C)O)n3cc([C@@H](N)CCCCN)nn3)CC2)nc(N2CCN(C(=O)[C@H](CCCCN)n3cc(CN)nn3)CC2)n1` (some centres undefined), the inhibition was 6.34%. Compound `COc1cccc2sc3cc(NCC[C@@H]4CCCN4C)ccc3c(=O)c12` has an inhibition of 20.1%. Work on `COc1ccccc1CNC(=O)C1CCCN(S(=O)(=O)c2cccc3cccnc23)C1` (centres undefined) yielded an inhibition of 11.7%. For `O=C(COC(=O)c1ccc([N+](=O)[O-])o1)NC12CC3CC(CC(C3)C1)C2`, the inhibition was 23.2%. Work on `CCC1(CC)Cc2ccccc2-c2nc3ccccc3c(=O)n21` yielded an inhibition of 8.19%. `O=C(CN1C(=O)NC2(CCOc3ccccc32)C1=O)Nc1cccc([N+](=O)[O-])c1` (centres undefined) was tested, and the inhibition was 7.29%.
